Results as given in ChEMBL document CHEMBL3988442, “University of Dundee, Small-Polar-MMV Screening Library” (2021).
For some of these results: Potency and affinity values are given separately.

Columns and labels:
Parameters in all cases: scale not given: direction of the effect not stated beside the values
[1] = biological target: Protein translocase subunit SecA (Escherichia coli (strain K12)) (UniProt P10408); test: Assay to Identify E. coli SecA ATPase Inhibitors; assay type: functional; settings: 30 µM
[2] = biological target: T1, Ubiquitin-activating enzyme e1, putative (Leishmania donovani (strain BPK282A1)) (UniProt E9BSI1); test: Leishmania donovani Ubiquitin Activating Enzyme (LdE1); assay type: functional; settings: 30 µM
T1 sequence (whole entry): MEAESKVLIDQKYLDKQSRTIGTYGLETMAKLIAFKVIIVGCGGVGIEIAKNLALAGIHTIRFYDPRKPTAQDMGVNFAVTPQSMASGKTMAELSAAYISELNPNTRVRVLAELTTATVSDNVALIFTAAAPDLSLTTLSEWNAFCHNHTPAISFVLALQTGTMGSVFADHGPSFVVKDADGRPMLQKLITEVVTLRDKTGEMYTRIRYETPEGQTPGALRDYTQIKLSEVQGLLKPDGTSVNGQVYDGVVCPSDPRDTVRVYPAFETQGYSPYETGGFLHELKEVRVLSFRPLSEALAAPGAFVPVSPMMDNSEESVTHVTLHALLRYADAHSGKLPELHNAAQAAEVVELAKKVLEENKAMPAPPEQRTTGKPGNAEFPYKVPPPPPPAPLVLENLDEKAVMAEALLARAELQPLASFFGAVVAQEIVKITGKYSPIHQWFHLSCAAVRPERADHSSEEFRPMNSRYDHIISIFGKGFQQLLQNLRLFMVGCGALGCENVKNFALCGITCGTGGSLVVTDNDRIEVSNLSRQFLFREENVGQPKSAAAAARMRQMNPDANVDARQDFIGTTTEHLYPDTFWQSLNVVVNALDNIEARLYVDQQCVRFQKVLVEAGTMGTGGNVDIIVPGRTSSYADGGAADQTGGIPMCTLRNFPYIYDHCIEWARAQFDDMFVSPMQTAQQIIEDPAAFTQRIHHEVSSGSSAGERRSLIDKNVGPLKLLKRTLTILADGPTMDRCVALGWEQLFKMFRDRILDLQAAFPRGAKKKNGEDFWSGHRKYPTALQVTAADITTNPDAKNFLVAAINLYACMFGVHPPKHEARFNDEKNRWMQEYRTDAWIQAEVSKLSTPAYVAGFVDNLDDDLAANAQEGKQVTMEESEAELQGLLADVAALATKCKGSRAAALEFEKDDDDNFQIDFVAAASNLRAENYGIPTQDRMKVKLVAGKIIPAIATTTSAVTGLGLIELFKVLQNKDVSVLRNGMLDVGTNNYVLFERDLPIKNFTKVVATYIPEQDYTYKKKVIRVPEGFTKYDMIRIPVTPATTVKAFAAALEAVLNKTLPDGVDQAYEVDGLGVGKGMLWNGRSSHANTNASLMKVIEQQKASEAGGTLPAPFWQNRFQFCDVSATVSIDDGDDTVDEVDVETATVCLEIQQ

[3] = biological target: AMP-activated protein kinase, AMPK (Homo sapiens) (UniProt P54646+O43741+P54619+Q9UGJ0+Q9Y478+Q13131+Q9UGI9); test: AMP-dependent Kinase enzyme assay. An in vitro enzyme assay that detects ADP turnover that is directly proportional to AMPK activity. This uses naive AMPK that is activated during the assay with MK-8722; assay type: functional; settings: 30 µM
[4] = biological target: Sialic acid-binding Ig-like lectin 9 (Homo sapiens) (UniProt Q9Y336); test: Hs-Siglec9 ALPHAscreen SOP 20170721; settings: 10 µM
[5] = tested on: Trypanosoma cruzi; test: Trypanosoma cruzi phosphomannomutase and mannose-1-phosphate guanylyltransferase assay; assay type: functional; settings: 10 µM
[6] = biological target: T2, Arginase-2, mitochondrial (Homo sapiens) (UniProt P78540); test: in vitro enzyme assay to detect the production of urea directly proportional to the activity of Arginase II; assay type: functional; settings: 33.3 µM; further: in the data most compounds retested in dose-response had high values
T2 sequence (whole entry): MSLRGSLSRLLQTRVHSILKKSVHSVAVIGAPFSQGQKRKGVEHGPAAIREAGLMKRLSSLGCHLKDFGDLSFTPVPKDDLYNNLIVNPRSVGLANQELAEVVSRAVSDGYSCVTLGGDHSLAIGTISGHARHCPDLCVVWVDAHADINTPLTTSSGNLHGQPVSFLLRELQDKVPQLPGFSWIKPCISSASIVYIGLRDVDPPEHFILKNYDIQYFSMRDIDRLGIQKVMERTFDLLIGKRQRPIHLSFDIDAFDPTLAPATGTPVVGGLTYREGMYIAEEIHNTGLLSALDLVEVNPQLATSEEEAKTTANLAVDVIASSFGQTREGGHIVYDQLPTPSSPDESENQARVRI

[7] = biological target: T3, Proteasome subunit beta (Trypanosoma cruzi) (UniProt O96673); test: Trypanosoma cruzi proteasome chymotrypsin-like activity (TcProtChymo) assay.; further: in the data most compounds retested in dose-response had high values; assay type: functional; settings: 9.37 µM
T3 sequence (whole entry): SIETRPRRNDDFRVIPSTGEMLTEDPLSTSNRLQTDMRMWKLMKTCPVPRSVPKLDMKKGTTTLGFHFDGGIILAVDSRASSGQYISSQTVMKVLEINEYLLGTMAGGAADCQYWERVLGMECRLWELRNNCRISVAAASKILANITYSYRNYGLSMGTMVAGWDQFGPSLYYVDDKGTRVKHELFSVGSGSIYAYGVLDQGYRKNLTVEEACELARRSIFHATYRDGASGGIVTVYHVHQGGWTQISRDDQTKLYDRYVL

[8] = species: Homo sapiens; test: To identify inhibition of the IFN signalling (Jak-Stat) pathway via expression of an eGFP reporter gene under the control of an IFN-stimulated response element (ISRE) containing MxA promoter.; assay type: functional; settings: 30 µM
[9] = biological target: T4, Tyrosyl-tRNA synthetase, putative (Trypanosoma cruzi (strain CL Brener)) (UniProt Q4DSP6); test: Trypanosoma cruzi tyrosyl tRNA synthetase (TcYRS) _High Tyrosine SOP; assay type: functional; settings: 30 µM; further: in the data most compounds retested in dose-response had high values
T4 sequence (whole entry): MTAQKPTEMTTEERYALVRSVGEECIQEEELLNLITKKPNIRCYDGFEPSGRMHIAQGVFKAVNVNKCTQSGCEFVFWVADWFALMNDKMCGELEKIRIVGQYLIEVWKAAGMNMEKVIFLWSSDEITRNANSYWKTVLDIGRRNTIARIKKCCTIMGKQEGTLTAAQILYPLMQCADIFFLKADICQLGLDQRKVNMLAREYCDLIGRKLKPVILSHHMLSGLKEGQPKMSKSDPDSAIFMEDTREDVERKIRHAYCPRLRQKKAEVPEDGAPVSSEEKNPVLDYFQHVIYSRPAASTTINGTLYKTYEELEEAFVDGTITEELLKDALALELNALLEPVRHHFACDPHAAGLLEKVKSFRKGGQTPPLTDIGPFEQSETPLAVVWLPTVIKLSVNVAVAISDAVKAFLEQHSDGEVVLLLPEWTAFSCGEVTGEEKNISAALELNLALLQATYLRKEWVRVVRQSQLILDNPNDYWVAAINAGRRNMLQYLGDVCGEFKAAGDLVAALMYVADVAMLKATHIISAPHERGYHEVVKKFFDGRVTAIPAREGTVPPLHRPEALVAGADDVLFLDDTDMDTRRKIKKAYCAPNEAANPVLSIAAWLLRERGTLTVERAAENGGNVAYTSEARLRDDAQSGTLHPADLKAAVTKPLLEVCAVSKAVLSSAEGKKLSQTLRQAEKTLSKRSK

[10] = biological target: T4, Tyrosyl-tRNA synthetase, putative (Trypanosoma cruzi (strain CL Brener)); test: Trypanosoma cruzi tyrosyl tRNA synthetase (TcYRS) SOP; assay type: functional; settings: 30 µM
[11] = biological target: Chromo domain-containing protein 1 (Saccharomyces cerevisiae (strain ATCC 204508 / S288c) (Baker's yeast)) (UniProt P32657); test: ScCHD-1 Enzyme Inhibition Assay; assay type: functional; settings: 30 µM; further: in the data most compounds retested in dose-response had high values
Sequence of Chromo domain-containing protein 1 (Saccharomyces cerevisiae (strain ATCC 204508 / S288c) (Baker's yeast)) (P32657 whole entry, the tested form may be a part): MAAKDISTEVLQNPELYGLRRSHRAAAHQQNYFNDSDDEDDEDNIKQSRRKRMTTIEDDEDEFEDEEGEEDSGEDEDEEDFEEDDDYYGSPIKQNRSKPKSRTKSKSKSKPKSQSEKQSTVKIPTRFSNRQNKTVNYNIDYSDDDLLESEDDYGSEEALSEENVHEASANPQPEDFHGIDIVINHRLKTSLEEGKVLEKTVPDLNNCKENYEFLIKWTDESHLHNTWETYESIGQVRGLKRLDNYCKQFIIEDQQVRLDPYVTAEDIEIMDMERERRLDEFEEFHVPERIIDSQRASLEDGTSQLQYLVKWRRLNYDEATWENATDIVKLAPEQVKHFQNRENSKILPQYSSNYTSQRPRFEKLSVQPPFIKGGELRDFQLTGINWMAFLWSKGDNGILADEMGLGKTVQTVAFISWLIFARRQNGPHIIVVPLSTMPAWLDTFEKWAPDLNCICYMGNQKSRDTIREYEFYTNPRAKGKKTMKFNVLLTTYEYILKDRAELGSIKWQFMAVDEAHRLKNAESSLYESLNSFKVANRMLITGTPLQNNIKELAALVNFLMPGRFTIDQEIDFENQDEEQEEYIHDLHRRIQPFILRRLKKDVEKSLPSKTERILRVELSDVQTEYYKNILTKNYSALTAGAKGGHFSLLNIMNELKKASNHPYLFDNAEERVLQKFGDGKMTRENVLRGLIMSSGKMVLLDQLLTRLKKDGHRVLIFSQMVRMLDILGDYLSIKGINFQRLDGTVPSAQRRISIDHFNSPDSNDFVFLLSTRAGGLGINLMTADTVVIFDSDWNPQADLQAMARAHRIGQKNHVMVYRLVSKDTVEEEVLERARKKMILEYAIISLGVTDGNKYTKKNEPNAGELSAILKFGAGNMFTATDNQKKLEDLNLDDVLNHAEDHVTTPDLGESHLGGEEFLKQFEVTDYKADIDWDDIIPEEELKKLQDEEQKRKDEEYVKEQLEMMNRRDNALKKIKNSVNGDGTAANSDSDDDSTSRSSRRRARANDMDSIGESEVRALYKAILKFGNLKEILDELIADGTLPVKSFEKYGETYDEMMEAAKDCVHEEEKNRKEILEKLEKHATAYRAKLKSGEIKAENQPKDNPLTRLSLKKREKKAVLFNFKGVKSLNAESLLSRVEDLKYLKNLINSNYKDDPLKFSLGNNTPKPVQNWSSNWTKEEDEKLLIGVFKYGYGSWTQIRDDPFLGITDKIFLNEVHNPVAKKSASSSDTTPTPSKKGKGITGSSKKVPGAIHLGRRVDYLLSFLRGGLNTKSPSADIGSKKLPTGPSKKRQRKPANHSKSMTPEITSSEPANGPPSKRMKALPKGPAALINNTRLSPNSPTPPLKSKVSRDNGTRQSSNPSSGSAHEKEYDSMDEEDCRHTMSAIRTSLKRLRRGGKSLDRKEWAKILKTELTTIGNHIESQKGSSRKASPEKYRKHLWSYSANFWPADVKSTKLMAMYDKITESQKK

Sequence of Protein translocase subunit SecA (Escherichia coli (strain K12)) (P10408 whole entry): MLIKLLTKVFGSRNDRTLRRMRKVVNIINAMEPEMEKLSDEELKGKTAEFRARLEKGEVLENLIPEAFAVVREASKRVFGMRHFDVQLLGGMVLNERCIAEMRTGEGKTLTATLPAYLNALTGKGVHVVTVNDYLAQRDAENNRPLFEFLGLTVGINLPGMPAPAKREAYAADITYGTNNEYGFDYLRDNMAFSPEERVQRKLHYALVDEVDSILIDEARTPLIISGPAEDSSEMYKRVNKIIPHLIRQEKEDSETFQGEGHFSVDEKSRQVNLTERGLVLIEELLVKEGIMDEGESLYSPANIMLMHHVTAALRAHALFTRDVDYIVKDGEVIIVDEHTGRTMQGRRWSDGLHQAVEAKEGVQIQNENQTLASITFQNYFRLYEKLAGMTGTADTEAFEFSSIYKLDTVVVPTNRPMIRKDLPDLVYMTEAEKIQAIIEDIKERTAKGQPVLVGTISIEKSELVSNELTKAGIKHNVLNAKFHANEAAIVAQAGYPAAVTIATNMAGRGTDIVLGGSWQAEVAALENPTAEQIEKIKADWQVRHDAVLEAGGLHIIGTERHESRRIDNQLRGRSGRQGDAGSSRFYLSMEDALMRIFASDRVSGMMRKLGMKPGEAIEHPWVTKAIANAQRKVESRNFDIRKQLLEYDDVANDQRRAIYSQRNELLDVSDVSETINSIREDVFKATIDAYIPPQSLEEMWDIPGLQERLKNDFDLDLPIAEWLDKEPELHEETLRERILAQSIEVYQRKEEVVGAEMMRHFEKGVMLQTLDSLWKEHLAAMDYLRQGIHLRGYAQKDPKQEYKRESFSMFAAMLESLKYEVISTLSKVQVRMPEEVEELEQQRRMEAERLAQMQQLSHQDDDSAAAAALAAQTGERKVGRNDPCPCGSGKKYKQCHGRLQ
Sequence of Sialic acid-binding Ig-like lectin 9 (Homo sapiens) (Q9Y336 whole entry): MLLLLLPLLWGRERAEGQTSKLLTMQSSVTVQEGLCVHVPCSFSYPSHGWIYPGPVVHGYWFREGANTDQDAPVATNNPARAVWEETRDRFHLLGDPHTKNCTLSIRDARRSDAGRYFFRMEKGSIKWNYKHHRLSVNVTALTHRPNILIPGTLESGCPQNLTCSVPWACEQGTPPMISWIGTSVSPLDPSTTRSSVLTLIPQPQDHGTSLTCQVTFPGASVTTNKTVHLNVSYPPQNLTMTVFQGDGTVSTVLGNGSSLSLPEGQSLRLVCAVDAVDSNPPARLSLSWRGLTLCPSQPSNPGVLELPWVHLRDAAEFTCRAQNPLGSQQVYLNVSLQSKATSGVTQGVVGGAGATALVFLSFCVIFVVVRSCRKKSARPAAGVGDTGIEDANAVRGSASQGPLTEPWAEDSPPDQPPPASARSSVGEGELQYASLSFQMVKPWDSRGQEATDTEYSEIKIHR

SMILES | Percent Effect [1] [%] | Percent Effect [2] [%] | Percent Effect [3] [%] | Percent Effect [4] [%] | Percent Effect [5] [%] | Percent Effect [6] [%] | Percent Effect [7] [%] | Percent Effect [8] [%] | Percent Effect [9] [%] | Percent Effect [10] [%] | Percent Effect [11] [%]
CCc1nc(CN2CCN(C(=O)c3cnccn3)CC2)cs1 | -2.42 | 5.41 | -4.67 | 12.2 | 4.92 | -5.73 | 15.3 | 11.6 | 1.98 | 11 | -2.71
Cc1nc(C2CCCN(C(=O)c3ccc(OCC4CC4)cc3)C2)no1 (stereo not given) | -11 | 15.8 | -2.79 | 21.9 | 10.9 | 3.24 | 7.19 | 0.288 | 5.42 | 25.9 | -8.85
Cn1ncc2c1C(COCC1CC1)CN(Cc1nccs1)C2 (stereo not given) | -1.87 | 15.6 | -6.52 | 0.425 | 1.87 | 5.81 | 1.92 | 28.4 | 8.47 | 14.1 | -10.6
Cn1cc(CN2CCc3c(nc(-c4ccccn4)[nH]c3=O)C2)cn1 | -4.53 | 2.67 | 8.84 | 5.72 | -2.56 | -1.17 | 6.78 | -0.565 | 12.8 | 19.2 | -1.71
CC(C)CN1CCC(NC(=O)c2ccc(F)cc2I)CC1 | -4.38 | 23.6 | -16 | 29.2 | 7.48 | 39.7 | 8.6 | -5.59 | 4.21 | 17.9 | -10.3
